# PubChem BioAssay (Tox21)
# Unmarked numbers belong to inactive results. Results filed as inconclusive are left out. A call without a number means that no potency is given here. Active and inactive are the calls of the source. Unless noted, calls follow the shape of the dose curve; as a rule, active = well fitted curve in the direction sought with a large enough effect in the repeat runs; inconclusive = weak or mixed curves; inactive = no such curve, though single readings can be large; an effect the other way counts as inactive or inconclusive.
# Tests used:
# [1] = qHTS assay to identify small molecule agonists of the estrogen receptor alpha (ER-alpha) signaling pathway in the presence of an antagonist - cell viability counter screen (AID 1259386);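 also: cells exposed to compounds for 22 h at 37 °C before the viability read; nearly all actives have a fitted effect of over 30% in size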; also: potency is read from the fitted curve at half-maximal effect
# Summary of the method: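 Viability counter screen using VM7Luc4E2 (full-length ER-alpha, four ERE-luciferase). The cells were treated with compounds alongside ICI-182,780 10.0nM for 22hr, and live-cell protease fluorescence was quantified with CellTiter-Fluor.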
# [2] = target: Progesterone receptor (Homo sapiens) (UniProt P06401); assay: qHTS assay to identify small molecule agonists of the progesterone receptor (PR) signaling pathway (AID 1346784; calls by dose curve; also: nearly all actives have a fitted effect of over 30% in size)
# Sequence of Progesterone receptor (Homo sapiens) (P06401 whole entry, looked up): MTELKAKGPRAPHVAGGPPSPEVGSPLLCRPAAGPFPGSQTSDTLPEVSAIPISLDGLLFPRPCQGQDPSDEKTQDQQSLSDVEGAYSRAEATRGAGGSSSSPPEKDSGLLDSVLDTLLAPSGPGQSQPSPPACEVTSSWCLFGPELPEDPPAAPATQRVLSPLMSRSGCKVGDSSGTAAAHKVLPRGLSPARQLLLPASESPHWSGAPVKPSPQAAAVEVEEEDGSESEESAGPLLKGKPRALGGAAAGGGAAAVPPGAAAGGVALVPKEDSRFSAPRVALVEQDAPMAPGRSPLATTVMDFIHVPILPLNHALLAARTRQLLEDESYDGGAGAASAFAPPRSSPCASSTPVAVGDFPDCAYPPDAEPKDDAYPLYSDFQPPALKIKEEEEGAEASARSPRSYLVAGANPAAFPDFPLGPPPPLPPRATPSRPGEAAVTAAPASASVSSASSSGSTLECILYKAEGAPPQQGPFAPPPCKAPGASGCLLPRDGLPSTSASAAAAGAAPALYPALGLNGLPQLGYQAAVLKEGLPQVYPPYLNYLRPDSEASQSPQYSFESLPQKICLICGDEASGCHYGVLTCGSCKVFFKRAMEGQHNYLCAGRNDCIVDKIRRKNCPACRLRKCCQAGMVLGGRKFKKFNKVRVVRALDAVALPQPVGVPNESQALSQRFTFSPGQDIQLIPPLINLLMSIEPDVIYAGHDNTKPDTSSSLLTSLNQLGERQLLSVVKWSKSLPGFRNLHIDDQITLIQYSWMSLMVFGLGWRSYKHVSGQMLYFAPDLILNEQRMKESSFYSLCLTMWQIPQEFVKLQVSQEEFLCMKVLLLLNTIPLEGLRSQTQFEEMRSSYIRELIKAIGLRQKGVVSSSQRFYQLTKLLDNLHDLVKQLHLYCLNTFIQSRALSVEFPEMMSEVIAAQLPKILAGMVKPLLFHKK
# Summary of the method: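 PR-UAS-bla HEK 293T cells (beta-lactamase reporter under UAS) in 2% charcoal-stripped FBS, dosed with 23 nL compound after 6 hr, incubated 16hr at 37C. LiveBLAzer B/G FRET substrate added, fluorescence read after 2 hours.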
# [3] = target: Progesterone receptor (Homo sapiens) (UniProt P06401); assay: qHTS assay to identify small molecule antagonists of the progesterone receptor (PR) signaling pathway (AID 1346795; active = well fitted inhibition curve with a large enough effect in the signal ratio in the repeat runs, not every such curve was filed as active; the % refers to the signal ratio)
# Summary of the method: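 PR-UAS-bla HEK293T cells with beta-lactamase reporter under UAS control, in 2% charcoal-stripped FBS, treated with compounds plus 1 nM promegestone (R5020, final) for 16 hr at 37C. Read-out: FRET beta-lactamase substrate fluorescence after 2 hr at room temperature.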
# [4] = qHTS assay to identify small molecule antagonists of the progesterone receptor (PR) signaling pathway - cell viability counter screen (AID 1346798); also: series mostly up to about 92 µM; nearly all actives have a fitted effect of over 50% in size
# Summary of the method: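 PR-UAS-bla HEK293T cells, 3,000/well in 2% charcoal-stripped FBS medium, dosed with compounds plus R5020 agonist and incubated 16 h at 37C. Viability then measured in the same wells by CellTiter-Glo luminescence after 30 min at RT.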
# [5] = qHTS assay to identify small molecule antagonists of the TGF-beta/Smad signaling pathway - cell viability counter screen (AID 1346824); also: nearly all actives have a fitted effect of over 50% in size
# Summary of the method: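 Cytotoxicity counter-screen run in the same wells as the beta-lactamase Smad reporter read: CellTiter-Glo luminescence after 30 min at room temperature. HEK 293T SBE-bla cells had 5 hr compound exposure at 37 C with TGF-beta1 (0.25 ng/mL stock).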
# [6] = qHTS assay to identify small molecule agonists of the TGF-beta/Smad signaling pathway - cell viability counter screen (AID 1346829); also: top concentration of the series differs between compounds; nearly all actives have a fitted effect of over 45% in size
# Summary of the method: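 SBE-bla HEK 293T cells plated overnight, compound exposure 5 hr at 37 C. Viability read in the same wells by CellTiter-Glo luminescence after 30 min at room temperature, following the beta-lactamase read.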
# [7] = target: Thyrotropin-releasing hormone receptor (Homo sapiens) (UniProt P34981); assay: qHTS assay to identify small molecule antagonists of the thyrotropin-releasing hormone receptor (TRHR) signaling pathway (AID 1346877; active = well fitted inhibition curve with a large enough effect in the repeat runs, not every such curve was filed as active; also: series mostly up to about 51 µM)
# Sequence of Thyrotropin-releasing hormone receptor (Homo sapiens) (P34981 whole entry, looked up): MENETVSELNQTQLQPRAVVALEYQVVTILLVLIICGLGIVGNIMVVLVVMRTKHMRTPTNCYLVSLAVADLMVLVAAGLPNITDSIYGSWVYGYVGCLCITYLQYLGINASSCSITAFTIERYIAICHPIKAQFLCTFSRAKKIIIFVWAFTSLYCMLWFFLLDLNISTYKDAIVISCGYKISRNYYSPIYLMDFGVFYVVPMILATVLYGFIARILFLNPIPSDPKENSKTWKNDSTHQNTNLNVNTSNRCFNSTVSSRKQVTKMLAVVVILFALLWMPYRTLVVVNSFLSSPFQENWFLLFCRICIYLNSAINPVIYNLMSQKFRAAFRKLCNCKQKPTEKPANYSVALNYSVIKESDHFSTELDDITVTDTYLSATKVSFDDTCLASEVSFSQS
# Summary of the method: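 Following an 18 h incubation at 37 °C and a 2 h calcium dye load, TRHR-HEK293 cells were exposed to compound (5 min, room temperature) and challenged with TRH, 1 nM final.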
# [8] = target: Thyrotropin-releasing hormone receptor (Homo sapiens) (UniProt P34981); assay: qHTS assay to identify small molecule agonists of the thyrotropin-releasing hormone receptor (TRHR) signaling pathway (AID 1346891; calls by dose curve; also: series mostly up to about 58 µM)
# Summary of the method: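 HEK293 cells expressing TRHR plated 18 h at 37 C/5% CO2, calcium dye-loaded 2 h at 37 C, then compound added (agonist mode); kinetic calcium fluorescence read 3 min at 1 s intervals; 15 concentrations in triplicate.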
# [9] = Human pregnane X receptor (PXR) small molecule agonists, qHTS cell viability counter screen (AID 1346977); also: nearly all actives have a fitted effect of over 50% in size; also: potency is read from the fitted curve at half-maximal effect
# Summary of the method: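 PXR-Luc HepG2 cells (2,000/well, 5% charcoal-stripped FBS) preincubated 5 hr, then exposed to compounds 24 hr at 37 C. Viability read in the same wells by CellTiter-Fluor fluorescence, reagent added at 23 hr, 1 hr incubation.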
# [10] = Caspase-3/7 induction in HepG2 cells by small molecules, qHTS assay (AID 1346978); also: nearly all actives have a fitted effect of over 15% in size
# Summary of the method: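 Caspase-3/7 induction was measured by Caspase-Glo 3/7 luminescence (30 min, room temperature) after a 17 hr compound exposure of wild-type HepG2 cells seeded at 2,000 per well and pre-incubated 5 hr.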
# [11] = Caspase-3/7 induction in CHO-K1 cells by small molecules, qHTS assay (AID 1346980); also: nearly all actives have a fitted effect of over 15% in size
# Summary of the method: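 Luminescent Caspase-Glo 3/7 read (30min, room temperature) quantified apoptosis induction. Cells were wild-type CHO-K1, treated with compound for 17hr at 37 C and 5% CO2.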
# [12] = target: Nuclear receptor subfamily 1 group I member 2 (Homo sapiens) (UniProt O75469); assay: Human pregnane X receptor (PXR) small molecule agonists, qHTS assay (AID 1346982); also: nearly all actives have a fitted effect of over 35% in size
# Sequence of Nuclear receptor subfamily 1 group I member 2 (Homo sapiens) (O75469 whole entry, looked up): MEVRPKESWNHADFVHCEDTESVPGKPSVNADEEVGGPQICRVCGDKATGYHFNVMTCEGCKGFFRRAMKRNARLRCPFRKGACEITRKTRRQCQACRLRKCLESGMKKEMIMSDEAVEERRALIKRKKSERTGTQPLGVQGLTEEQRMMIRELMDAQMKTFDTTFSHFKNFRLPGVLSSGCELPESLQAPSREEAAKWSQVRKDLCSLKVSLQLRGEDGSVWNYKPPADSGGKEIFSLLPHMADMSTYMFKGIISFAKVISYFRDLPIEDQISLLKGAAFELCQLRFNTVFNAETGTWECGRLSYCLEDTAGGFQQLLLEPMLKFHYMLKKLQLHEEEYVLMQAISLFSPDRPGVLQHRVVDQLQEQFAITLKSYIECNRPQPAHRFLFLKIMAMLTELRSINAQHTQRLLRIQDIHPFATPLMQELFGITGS
# Summary of the method: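 Compound-induced hPXR transactivation of a CYP3A4 luciferase reporter was scored in HepG2 PXR-Luc cells over 24 hr at 37 C, 5% CO2, by luminescence.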
# [13] = target: Cytochrome P450 2D6 (Homo sapiens) (UniProt P10635); assay: Cytochrome P450 Family 2 Subfamily D Member 6 (CYP2D6) small molecule antagonists: luciferase reporter qHTS assay (AID 1671196); also: nearly all actives have a fitted effect of over 50% in size; also: potency is read from the fitted curve at half-maximal effect
# Sequence of Cytochrome P450 2D6 (Homo sapiens) (P10635 whole entry, looked up): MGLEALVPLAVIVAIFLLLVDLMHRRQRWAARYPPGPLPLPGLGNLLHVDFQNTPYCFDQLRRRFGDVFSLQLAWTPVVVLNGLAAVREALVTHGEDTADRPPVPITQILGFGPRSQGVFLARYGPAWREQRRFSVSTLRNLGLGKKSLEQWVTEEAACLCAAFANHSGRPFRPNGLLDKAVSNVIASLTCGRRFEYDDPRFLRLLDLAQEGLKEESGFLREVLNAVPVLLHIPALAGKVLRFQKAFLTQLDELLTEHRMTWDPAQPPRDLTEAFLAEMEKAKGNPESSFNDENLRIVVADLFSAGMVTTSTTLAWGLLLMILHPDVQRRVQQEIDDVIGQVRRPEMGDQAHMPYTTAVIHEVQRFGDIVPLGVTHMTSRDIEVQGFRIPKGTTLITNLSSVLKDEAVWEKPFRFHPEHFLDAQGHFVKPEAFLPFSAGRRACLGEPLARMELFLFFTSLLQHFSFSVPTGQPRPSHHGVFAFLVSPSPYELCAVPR
# Summary of the method: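 Each well received CYP2D6 with its proluciferin substrate and chemical, sat 10 min, then got NADPH regeneration solution for 1 h at room temperature. Luminescence in RLU served as the activity measure.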
# [14] = qHTS assay to identify small molecule agonists of the progesterone receptor (PR) signaling pathway - cell viability counter screen (AID 1346799; calls by dose curve; also: nearly all actives have a fitted effect of over 45% in size)
# Summary of the method: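 Counter screen in the PR-UAS-bla HEK293T wells (2% charcoal-stripped FBS, 16 h compound exposure at 37 C) after the bla read. CellTiter-Glo added, 30 min at room temperature, luminescence read as cell viability.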
# [15] = qHTS assay to identify small molecule agonists of the TGF-beta/Smad signaling pathway (AID 1346859; active = well fitted activation curve with a large enough effect in the signal ratio in the repeat runs, not every such curve was filed as active; the % refers to the signal ratio; also: series mostly up to about 77 µM)
# Summary of the method: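 SBE-bla HEK293T cells plated overnight, then compound exposure for 5 h at 37 C. Beta-lactamase reporter read with LiveBLAzer B/G FRET substrate after 2 h at room temperature, fluorescence at 405 nm excitation, 460/530 nm emission.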
# [16] = Caspase-3/7 induction in CHO-K1 cells by small molecules, qHTS cell viability counter screen (AID 1346979); also: nearly all actives have a fitted effect of over 35% in size; also: potency is read from the fitted curve at half-maximal effect
# Summary of the method: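 Wild-type CHO-K1 cells (1,500/well) treated with compound after 5 h plating; after 16 h at 37C, viability read as CellTiter-Fluor fluorescence following 1 h reagent incubation, in the same wells as the caspase read.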
# [17] = Caspase-3/7 induction in HepG2 cells by small molecules, qHTS cell viability counter screen (AID 1346981); also: nearly all actives have a fitted effect of over 30% in size; also: potency is read from the fitted curve at half-maximal effect
# Summary of the method: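 Viability determined by CellTiter-Fluor fluorescence in HepG2 wells also used for the luminescent Caspase-Glo 3/7 read. Compounds were present for 16 hr at 37 C, 5% CO2 before reagent addition.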
# [18] = target: Nuclear receptor subfamily 1 group I member 2 (Rattus norvegicus) (UniProt Q9R1A7); assay: Rat pregnane X receptor (rPXR) activation by small molecules, qHTS assay (AID 1346983); conditions: rPXR luciferase reporter cells, One-Glo luminescence, 24 h; max activation: stronger effect = higher value; also: nearly all actives have a fitted effect of over 20% in size
# Sequence of Nuclear receptor subfamily 1 group I member 2 (Rattus norvegicus) (Q9R1A7 whole entry, looked up): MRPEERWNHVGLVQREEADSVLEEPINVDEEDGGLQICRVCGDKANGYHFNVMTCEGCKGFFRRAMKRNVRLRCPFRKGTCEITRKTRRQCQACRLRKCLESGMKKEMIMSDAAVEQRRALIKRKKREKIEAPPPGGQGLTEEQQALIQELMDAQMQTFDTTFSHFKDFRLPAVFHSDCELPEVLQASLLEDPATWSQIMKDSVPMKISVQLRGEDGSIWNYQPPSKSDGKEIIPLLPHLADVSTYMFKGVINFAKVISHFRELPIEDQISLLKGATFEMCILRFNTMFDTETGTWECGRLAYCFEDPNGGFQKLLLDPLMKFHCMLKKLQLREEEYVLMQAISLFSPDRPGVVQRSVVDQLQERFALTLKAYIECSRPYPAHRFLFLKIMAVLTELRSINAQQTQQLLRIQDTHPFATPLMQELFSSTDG
# Summary of the method: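 Luminescent readout (One-Glo luciferase, 30 min room temperature) followed 24 hr compound treatment at 37 C of rPXR cells plated 2,000 per well and preincubated 5hr; qHTS format with compounds delivered in DMSO.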
# [19] = target: Nuclear receptor subfamily 1 group I member 2 (Homo sapiens) (UniProt O75469); assay: CYP3A4 induction through human pregnane X receptor (PXR) by small molecules, qHTS assay (AID 1346984); also: nearly all actives have a fitted effect of over 40% in size
# Summary of the method: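 Readings come from a luciferase reporter: DPX-2 cells, which are HepG2 cotransfected with PXR and a CYP3A4-promoter construct, were exposed to test compounds for 24 h at 37C before One-Glo detection.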
# [20] = target: Nuclear receptor subfamily 1 group I member 2 (Homo sapiens) (UniProt O75469); assay: Human pregnane X receptor (PXR) activation by small molecules, qHTS assay (AID 1346985); also: nearly all actives have a fitted effect of over 40% in size
# Summary of the method: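 DPX-2 cells (HepG2 co-transfected with a PXR response element and a CYP3A4-promoter luciferase construct) were seeded at 2,000 per well, rested 5 hr at 37C, then exposed to DMSO-dissolved compounds for 24 hr. Activation was read as luciferase luminescence.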
Structure (SMILES),Potency [1],outcome [2],Potency [3],Potency [4],Potency [5],Potency [6],outcome [7],Potency [8],Potency [9],outcome [10],Potency [11],Potency [12],Potency [13],Potency [14],outcome [15],Potency [16],Potency [17],max activation [18] [%],Potency [19],Potency [20]
CC(=O)c1ccc2c(c1)[C@H](NC(=O)c1ccc(F)cc1)[C@@H](O)C(C)(C)O2,inactive,inactive,inactive,inactive,inactive,inactive,inactive,inactive,inactive,inactive,inactive,inactive,18.8 µM (active),,,,,,,
Cc1cc(C)c(S(=O)(=O)O)cc1N=Nc1cc(S(=O)(=O)O)c2ccccc2c1O,27.3 µM (active),inactive,,inactive,inactive,inactive,inactive,inactive,24.3 µM (active),inactive,,inactive,,inactive,inactive,30.6 µM (active),34.4 µM (active),,,
Nc1nc(N)c(-c2ccccc2)s1,inactive,inactive,inactive,,inactive,inactive,,,inactive,inactive,inactive,inactive,inactive,inactive,inactive,,inactive,-3.93,inactive,inactive
O=[N+]([O-])c1cccc(Cl)c1Cl,inactive,inactive,inactive,,inactive,inactive,inactive,inactive,inactive,inactive,inactive,inactive,inactive,inactive,inactive,inactive,inactive,,,
